Measured values from PubChem BioAssay (NCATS).
Records with an inconclusive call do not appear. Active and inactive are the calls of the source. Unless noted, calls follow the shape of the dose curve; as a rule, active = well fitted activation curve with a large enough effect; inconclusive = small, poorly fitted or top-dose-only effect; inactive = flat fitted curve, though single readings scatter.

Experiment: Primary redox qHTS assay for identification of artifact compounds. (AID 1845223);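 also: 0% = DMSO and 100% = reference compound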
Conditions: Amplex Red/HRP redox cycling with DTT, fluorescence; series mostly up to 53.8 µM; redox activity (% of DA3003): at the top concentration
Method in brief: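 Redox-cycling detection via DTT (250 uM final) oxidation coupled to Amplex Red (25 uM)/HRP (250 mU/mL) in HBSS. 15 min preincubation plus 30 min after DTT, room temperature. Ex/Em 525/598 nm; 4-parameter Hill fit against DMSO and 10 uM DA3003.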

| Structure (SMILES) | redox activity (% of DA3003) |
| --- | --- |
| C=C1CCC2C(C)(C)C(O)CCC2(C)C1CCC(C)CCOC(=O)CCC(=O)O (stereo not given) | 5.34% [at 25.6 µM] (inactive) |
| OCc1ccccc1O[C@@H]1O[C@H](CO)[C@@H](O)[C@H](O)[C@H]1O | -0.102% (inactive) |
| COc1cc(CC(COC2OC(CO)C(O)C(O)C2O)c2cc(/C=C/CO)cc(OC)c2O)ccc1O (stereo not given) | 0.0536% [at 25.6 µM] (inactive) |
| CC(/C=C/C1(O)C2(C)COC1(C)CC(=O)C2)O[C@@H]1O[C@H](CO)[C@@H](O)[C@H](O)[C@H]1O (stereo not given in full) | -5.08% [at 25.6 µM] (inactive) |
| CN1C(=O)c2ccccc2-n2c(nc3ccccc3c2=O)[C@@]12O[C@H]2c1ccccc1 | 0% (inactive) |
| CC1OC(OC2C(C)OC(OC3C(OC(=O)/C=C/c4ccc(O)cc4)C(CO)OC(OC4(COC(=O)/C=C/c5ccc(O)cc5)OC(CO)C(O)C4O)C3OC3OCC(O)(CO)C3O)C(O)C2O)C(O)C(O)C1O (stereo not given) | -13.7% [at 11.5 µM] (inactive) |
| N[C@@H](CC(=O)N1CCn2c(nnc2C(F)(F)F)C1)Cc1[nH]nc2c(F)c(F)ccc12 | -5.03% (inactive) |
| COC(=O)C1=CO[C@@H](O[C@@H]2O[C@H](CO)[C@@H](O)[C@H](O)[C@H]2O)[C@@H]2[C@@H](C)[C@@H](O)C[C@H]12 | -18.4% (inactive) |
| CCn1cc(C2=NOC(C(=O)Nc3c(C)n(C)n(-c4ccccc4)c3=O)C2)c(C)n1 (stereo not given) | 0% (inactive) |
| CCC(NC(=O)CC(NC(=O)C(CO)NC(=O)C(CC)NC(=O)c1ccc[nH]1)c1ccccc1)C(=O)O (stereo not given) | -16.9% [at 25.6 µM] (inactive) |
| CC(C)=CCCC1(C)Oc2cc3c(c4c2C2C(O4)C(C)(O)CCC21)CN(C(CCC(=O)O)C(=O)O)C3=O (stereo not given) | 7.4% [at 25.6 µM] (inactive) |
| O=S(=O)(Nc1ccc(C(O)(C(F)(F)F)C(F)(F)F)cc1)c1cccs1 | -1.74% (inactive) |

Experiment: qHTS drug screen for cell cycle checkpoint inhibitors in PARPi-resistant BRCA-mutant ovarian cancer cell lines. (AID 1963452; calls by dose curve)
Conditions: PEO1/OlaR viability, CellTiter-Glo luminescence, 96 h; stronger effect = lower value
Method in brief: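 PEO1, PEO4 and PEO1/OlaR ovarian cancer cells, 600 per well, exposed 96 h at 37C to a dilution series. Viability read by CellTiter-Glo luminescence, normalized to DMSO and empty wells; activity summarized as Z-AUC.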

| Structure (SMILES) | Z-AUC |
| --- | --- |
| CCOC(=O)c1ccnc(CNCC(=O)N(CC)CCN(C)C)c1 | 1.38 (inactive) |
| NS(=O)(=O)NCCNc1nonc1C(=Nc1ccc(F)c(Br)c1)NO | 1.03 (inactive) |
| O=C(C1CC1)N1CC[C@@H](Cc2n[nH]c(=O)n2-c2ccc(-c3ccc4occc4c3)cc2)C1 | 1.31 (inactive) |
| OCc1ccccc1O[C@@H]1O[C@H](CO)[C@@H](O)[C@H](O)[C@H]1O | 1.58 (inactive) |

Same assay, conditions: PEO1/OlaR viability, CellTiter-Glo luminescence, 96 h; measured here: PEO1 parental Z-AUC; stronger effect = lower value

| Structure (SMILES) | Z-AUC |
| --- | --- |
| CCOC(=O)c1ccnc(CNCC(=O)N(CC)CCN(C)C)c1 | 0.751 |
| NS(=O)(=O)NCCNc1nonc1C(=Nc1ccc(F)c(Br)c1)NO | 0.698 |
| O=C(C1CC1)N1CC[C@@H](Cc2n[nH]c(=O)n2-c2ccc(-c3ccc4occc4c3)cc2)C1 | 0.792 |
| OCc1ccccc1O[C@@H]1O[C@H](CO)[C@@H](O)[C@H](O)[C@H]1O | 1.17 |
